Compounds with a hit are over-represented: about 15% of the library has one in this group of screens.
HCMV antiviral: blocks human cytomegalovirus replication; AID 1259415; HFF cells, HCMV-luciferase reporter, 72 h; stronger effect = lower value; hit rate 4.5% among 410,000; activity change, negative = inhibition, % at 57.5 µM; in the data active means activity change below about -60%; inconclusive means no clear call, values can overlap the other calls; inactive means above about -39%; further: on the % scale 0 is the no-effect control and ±100 the full control effect
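Screen run at 2 compound doses on HFFs infected with reporter HCMV, MOI 1 PFU/cell. Luciferase activity from cell lysates at 72 h post infection gave inhibition relative to buffer-only and Salinomycin wells.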
Pf growth 48h: inhibits P. falciparum growth in the first generation, 48 h. Potency, µM (series often up to 28.7 µM), inactives show at the top dose activity change, negative = inhibition, actives largely listed as inhibitors. hit rate 5.9% among 310,000. P. falciparum luciferase growth in erythrocytes, 48 h; further: potency means the concentration at half of the fitted maximal effect; on the % scale 0 is the no-effect control and ±100 the full control effect
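Growth was read as firefly luciferase luminescence after a 48 h, 37 C, 5% CO2 exposure of compounds to reporter-bearing P. falciparum cultures (0.1% parasitemia, 2% hematocrit final) in Albumax-supplemented RPMI 1640.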
SARS PLP yeast: blocks SARS-CoV papain-like protease in a yeast assay | AID 485353 | hit rate 0.19% among 330,000 | Potency, µM (titrated, usually from 32.9 µM), for inactives: at the top dose activity, positive = growth rescue, actives largely listed as activators | S. cerevisiae expressing SARS-CoV PLpro, growth rescue; calls by dose curve; further: potency means the concentration at half of the fitted maximal effect; 0% is about no effect; nearly all actives have a fitted effect of over 55% in size
HCV inh: inhibitors of hepatitis C virus infection; Huh7.5.1 HCVcc-Cre infection, luciferase reporter, 44 h; Potency, µM (doses to about 41.8 µM), for the others: at the highest dose activity change, negative = inhibition, most hits filed as inhibitors; hit rate 3.4% among 340,000; further: potency means the concentration at half of the fitted maximal effect; on the % scale 0 is the no-effect control and ±100 the full control effect
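Luciferase read-out (15 sec integration) after a 15 min room-temperature substrate step quantifies HCVcc-Cre infection. Cells, 1,000 per well, had compound added 4 h post-plating, then virus at ~0.5 moi, and were cultured 44 h.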
Sm TGR inh: inhibitors of Schistosoma mansoni thioredoxin glutathione reductase | Q962Y6 | purified TGR, DTNB reduction, TNB absorbance 405 nm | Potency, µM (doses to about 114 µM), for the others: top-dose activity change, negative = inhibition, usual class: inhibitors | hit rate 3% among 360,000 | AID 485364; further: potency means the concentration at half of the fitted maximal effect; on the % scale 0 is the no-effect control and ±100 the full control effect; nearly all actives have a fitted effect of over 60% in size
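TGR 20 nM + NADPH 100 uM (dispensed conc.), cpd preinc 15 min RT; start with NADPH (500 uM addition) then DTNB (15 mM addition). Kinetic TNB absorbance, 405 nm filter. Four-parameter Hill fit across titration.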
Pf growth 96h: inhibits malaria parasite growth, 96 h; hit rate 6.9% among 320,000; P. falciparum luciferase reporter growth, 96 h; AID 504834; Potency, µM (highest dose often 28.7 µM), for inactives: at the highest dose activity change, negative = inhibition, most hits filed as inhibitors; further: potency means the concentration at half of the fitted maximal effect; on the % scale 0 is the no-effect control and ±100 the full control effect
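Parasite growth measured via integrated firefly luciferase reporter in P. falciparum. Infected erythrocytes at 2% hematocrit, 0.05% parasitemia final were treated 96 hours at 37 C under 5% CO2, and luminescence was read.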
* = called active by the depositor; ? = inconclusive; · = no result given; [ ] = dose if it differs, or a comment. Unless noted, the call rests on the fitted dose curve; in most records, active means well fitted curve in the direction sought with a large enough effect; inconclusive means small, poorly fitted or top-dose-only effect, or another doubt; inactive means no such curve, though single readings can be large; an effect the other way counts as inactive or inconclusive.

SMILES	HCMV antiviral	Pf growth 48h	SARS PLP yeast	HCV inh	Sm TGR inh	Pf growth 96h
CCOc1ccc(CNC(=O)C2CCCN(c3nn4cc(-c5ccc(OC)cc5)nc4s3)C2)cc1 (stereo not drawn)	0.0	·	·	·	-6.3%	·
CCCCN(C(=O)Cc1cccc(F)c1)c1c(N)n(CCC)c(=O)[nH]c1=O	28.1	-0.3%	0.8%	26.4%	5.2%	4.1%
CCOC(=O)C1=C(N)Oc2ccc3ccccc3c2C1c1cccnc1 (stereo not drawn)	-9.2	?	-23.6%	7.0%	3.7%	9.28µM*
O=C(NNc1c(Cl)cccc1Cl)c1sccc1Cl	-74.7*	-5.0%	-0.2%	11.9%	11.5%	?
O=[N+]([O-])c1ccc(O)c(C=Nc2ccc3oc(Cc4ccc(Cl)cc4)nc3c2)c1	·	?	1.5%	·	50.1µM*	38.2%
CC(=O)c1ccc(OCCOc2ccc(Cl)c3cccnc23)cc1	4.7	17.4%	0.1%	21.2%	-2.5%	-26.2%
CCC1CCCCN1CCCNC(=O)c1cc2c(=O)oc3ccc(C)cc3c2s1 (stereo not drawn)	0.0	?	0.6%	12.6µM*	0.8%	99.0%
Cc1ccc(OCCSCc2nnc(NC(=O)Nc3cccc(Cl)c3)s2)cc1	?	11.7µM*	-5.1%	?	-7.2%	?
c1ccc(CNc2c3c(nc4ncnn24)CCCC3)nc1	20.5	7.0%	-1.3%	4.7%	-24.7%	8.28µM*
COC(=O)C1=C(C)N(Cc2ccccc2)C(=O)N[C@H]1c1ccccc1	-18.6	-0.4%	10.5%	-5.3%[8.37 µM]	-34.3%	?
CCOc1ccsc1C(=O)O	-2.3	-4.9%	1.0%	3.16µM*	0.4%	30.0%
CCOC(=O)N/N=C/c1ccc(N(CC)CC)cc1O	24.0	?	-20.6%	3.55µM*	-0.9%	4.15µM*
CC(=O)c1cccc(N2C(=O)CN(S(C)(=O)=O)CC2(C)C(=O)NC2CCCC2)c1 (stereo not drawn)	?	·	·	·	1.9%	·
COc1ccc(NC(=O)N(C)C[C@H]2Oc3c(NC(=O)c4nc5ccccc5s4)cccc3C(=O)N([C@@H](C)CO)C[C@H]2C)cc1	-102.5*	·	-2.4%	?	·	·
COc1ccc(-c2nsc(NC(=O)c3ccccc3Br)n2)cc1	-3.8	·	·	·	1.3%	·
COc1ccc(Cl)cc1C(=O)NCC(c1ccco1)N(C)C (stereo not drawn)	-13.6	4.4%	-1.4%	-21.9%	-13.7%	-4.8%
Cc1ccc(NC(=O)CC2Nc3cccc4cccc(c34)NC2=O)cc1 (stereo not drawn)	19.8	·	·	·	39.8µM*	·
Cc1ccc(C(=O)N(CC(=O)NC2CCCC2)c2ccccc2F)s1	-22.6	·	·	·	·	·
COc1ccc(-n2c(=O)c3c(c4cc(OC)ccc4n3C)n(CC(=O)N3CCCC3)c2=O)cc1	12.1	·	·	·	-9.2%	·
CCCCC1=CC2=CC(=O)C(C)(OC(=O)CC)C(=O)C2=CN1CCOC (stereo not drawn)	·	?	-2.6%	3.5%	2.6%	20.8%
Cc1ccc(NC(=O)CCl)cc1S(=O)(=O)N1CCCCCC1	-97.7*	-5.7%	9.2%	?	7.94µM*	9.28µM*
COc1ccc(NC(=O)CCN2C(=O)C3C4C=CC(C4)C3C2=O)cc1 (stereo not drawn)	6.3	1.9%	-0.2%	0.1%	·	44.7%
CN(CCCCCCCCC(=O)/C=N/O)Cc1ccccc1	-32.4	·	-5.5%	9.7%	9.7%	2.62µM*
COc1cc(OC)c(-c2c3cc(O)c(=O)cc-3oc3cc(O)c(O)cc23)cc1OC	?	2.33µM*	3.16µM*	26.2%	-8.1%	3.7µM*
COc1ccccc1N1CCN(C(=O)c2ccoc2C)CC1	1.2	-7.3%	-0.3%	8.4%	44.7µM*	·
SMILES	HCMV antiviral	Pf growth 48h	SARS PLP yeast	HCV inh	Sm TGR inh	Pf growth 96h
CCOC(=O)N1CCN(CC(O)COCc2cc(OC)c(OC)c(OC)c2)CC1 (stereo not drawn)	-0.3	-3.9%	3.6%	5.1%	0.0%	7.6%
COc1ccc(-c2csc(CCN3N=C(C)CC3=O)n2)cc1	-7.7	4.15µM*	-0.2%	-16.7%	-2.8%	?
Cc1cccc(C)c1NC(=O)C1(C)CN(S(C)(=O)=O)CC(=O)N1Cc1ccc2c(c1)OCO2 (stereo not drawn)	16.7	·	·	·	·	·
Cc1cc(C)nc(N(C#N)Cc2cccc([N+](=O)[O-])c2)n1	-32.8	-23.3%	0.7%	-0.4%	4.5%	30.3%
Cn1nnnc1Sc1ncnc2scc(-c3cccc4c3sc3ccccc34)c12	-91.8*	·	15.1%	·	·	·
CCCCc1nn2c(=O)cc(COC(=O)c3ccccc3NC(=O)c3cccs3)nc2s1	17.0	·	·	·	4.7%	·
CCOC(=O)C(CN1CCCC1)c1ccccc1 (stereo not drawn)	-24.1	-29.6%	-20.9%	15.7%	-0.2%	73.8%
Cc1cccc(C(=O)N2CCc3cc(CNC(=O)c4ccc(Br)o4)ccc32)c1	-66.6*	·	·	·	2.8%	·
Cc1ccc(Cn2c(SCC(=O)C(C)(C)C)nc3ccsc3c2=O)cc1	?	·	·	·	5.8%	·
N#Cc1cc([N+](=O)[O-])c(-n2nnc3ccccc32)c([N+](=O)[O-])c1	·	73.9%	-0.7%	-13.8%	14.1µM*	134.2%
Cc1cccc(Cn2c(=O)c3c(nc4n3CCN4Cc3ccco3)n(C)c2=O)c1	-15.3	9.28µM*	-0.8%	?	1.0%	5.86µM*
Cc1ccn(-c2ccc(NC(=O)c3cccs3)cc2)n1	124.3	45.3%	-10.3%	?	9.6%	25.9%
CC1(C)CC(=O)C2=C(C1)OC(N)=C(C#N)C2C#Cc1ccccc1 (stereo not drawn)	-18.5	?	-37.2%	1.7%	1.58µM*	?
N=c1c(C(=O)NCCc2ccccc2)cc2c(=O)n3ccccc3nc2n1CC1CCCO1 (stereo not drawn)	-8.6	2.08µM*	2.1%	?	-6.1%	?
CCCCN(CCCC)CCNC(=O)c1ccc2nc(-c3ccccc3NC(C)=O)c(=O)[nH]c2c1	0.0	2.33µM*	-0.3%	-25.4%	1.6%	5.1%
COc1ccc2c(Cl)c(C(=O)NN3CCN(C)CC3)sc2c1	-24.1	10.7%	0.7%	?	-1.4%	?
Cc1cc(=O)n(CC(=O)N2CCN(c3ccc(F)cc3)CC2)c2c1c(C)nn2C	-30.0	·	·	·	1.2%	·
Cc1ccc2c(c1)C1C=CCC1C(C(=O)O)N2 (stereo not drawn)	·	?	-13.1%	0.9%[0.335 µM]	0.708µM*	2.62µM*
COc1ccc(OC)c(C(=O)CSc2nc3c(c(=O)n(C)c(=O)n3C)n2C(C)C)c1	5.8	4.8%	9.9%	5.5%	-1.7%	14.7µM*
Cc1ccc(NC(=O)c2ccc(-c3nn(C)c(=O)c4ccccc34)cc2)c(C)c1	18.2	·	-7.9%	?	0.0%	6.57µM*
O=[N+]([O-])c1ccc(NNC(=S)Nc2ccc(F)cc2)cc1	-98.5*	?	-62.5%	?	-24.9%	?
COc1ccc(S(=O)(=O)N2CCN(C(=O)CCNC(=O)c3ccccc3Cl)CC2)cc1	-97.7*	?	-1.1%	-8.9%	-27.1%	?
O=C(NCCc1csc2nc(-c3ccccc3F)nn12)C(=O)Nc1cc(F)ccc1F	6.0	·	·	·	-4.1%	·

Compound activity: PubChem BioAssay, National Center for Advancing Translational Sciences (NCATS)
